From PubChem BioAssay (NCATS)
Values joined by “and” are separate entries in the source; they are usually repeats but may differ in a detail not shown here. Identical values can stand only once. Results filed as inconclusive are left out. Active and inactive are the calls of the source. The call rests on the fitted dose curve; in most records, active means well fitted cell-killing curve with a large enough effect; inconclusive means small, poorly fitted or top-dose-only effect; inactive means flat fitted curve, though single readings scatter.

Experiment: Cellular viability qHTS for adrenocortical cancer (ACC) cell line SW-13 (AID 1963989); further: nearly all actives have a fitted effect of over 65% in size;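 on activity (max response): cells grown in serum-free medium with ITS supplement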
Conditions: SW-13 ACC cells viability, CellTiter-Glo, 48 h; activity (max response): stronger effect = lower value
In short: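 SW-13 cells in ITS-supplemented serum-free DMEM were plated overnight, then exposed for 48 h at 37C to compound titrations (up to 46 uM final). Viability was read by CellTiter-Glo luminescence; four-parameter logistic fits gave IC50 and efficacy.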
On the % scale 0 is the no-effect control and ±100 the full control effect; potency means the concentration at half of the fitted maximal effect.

| SMILES | activity (max response) | Potency |
| --- | --- | --- |
| CC(C)(C(=O)O)c1ccc(C(O)CCCN2CCC(C(O)(c3ccccc3)c3ccccc3)CC2)cc1 (centres undefined) | -2.55% (inactive) | – |
| O=C(OCC1(COC(=O)c2cccnc2)CCCC(COC(=O)c2cccnc2)(COC(=O)c2cccnc2)C1O)c1cccnc1 | 7.27% (inactive) | – |
| O=c1oc2c(C3OCCCO3)c(O)ccc2c2c1CNCC2 | 5.04% (inactive) | – |
| OC[C@H]1O[C@@H](S[C@@H]2O[C@H](CO)[C@H](O)[C@H](n3cc(-c4cccc(F)c4)nn3)[C@H]2O)[C@H](O)[C@@H](n2cc(-c3cccc(F)c3)nn2)[C@H]1O | 11.8% (inactive) | – |
| NS(=O)(=O)c1cc2c(cc1Cl)NC(CC1CCCC1)NS2(=O)=O (centres undefined) | 10.5% (inactive) | – |
| COc1cc2c(cc1OC)CN(CCc1ccc(-n3nnc(-c4cc(OC)c(OC)cc4NC(=O)c4cc(=O)c5ccccc5o4)n3)cc1)CC2 | -2.39% (inactive) | – |
| CC1(C)OC2=C(C(=O)c3ccccc3C2=O)[C@H](NCc2ccccc2)[C@@H]1O | – | 3.98 µM (active) |
| Nc1ccc(C(=O)O)c(O)c1 | 12.8% (inactive) | – |
| C[C@@H]1N=C(N)NC(N(C)C)=N1 | -4.04% (inactive) | – |
| CN1CCC[C@@H]1c1cccnc1 | -8.92% (inactive) | – |
| CC(=O)OCC(=O)[C@@]12OC(C)(C)O[C@@H]1C[C@H]1[C@@H]3C[C@H](F)C4=CC(=O)C=C[C@]4(C)[C@@]3(F)[C@@H](O)C[C@@]12C | 10.5% (inactive) and 8.23% (inactive) | – |
| O=C(Nc1ccnc(NC(=O)C2CC2)c1)c1c(Cl)cccc1Cl | – | 15.8 µM (active) |
| Cc1cc(OCc2nnc(SC3CCCC3)n2-c2cccnc2)ccc1-c1ccc(S(C)(=O)=O)cc1 | -6.15% (inactive) | – |
| CCc1cc2c(cc1N1CCC(N3CCOCC3)CC1)C(C)(C)c1[nH]c3cc(C#N)ccc3c1C2=O | -11.5% (inactive) | – |
| NS(=O)(=O)c1cc2c(cc1Cl)NC(C1CC3C=CC1C3)NS2(=O)=O (centres undefined) | -7.72% (inactive) | – |
| CC(C)C[C@H](NC(=O)[C@H](Cc1ccccc1)NC(=O)OCc1ccccc1)C(=O)C=O | -18.6% (inactive) | – |
| CCC1NC(=O)c2cc(S(N)(=O)=O)c(Cl)cc2N1 (centres undefined) | 11.8% (inactive) | – |

| SMILES | activity (max response) | Potency |
| --- | --- | --- |
| COc1cc2nccc(Oc3ccc(NC(=O)c4cn(C(C)C)c(=O)n(-c5ccc(F)cc5)c4=O)cc3F)c2cc1OC | 9.27% (inactive) | – |
| O=C1NC(=O)/C(=C/c2ccc3nccc(-c4ccncc4)c3c2)S1 | – | 1 µM (active) |
| O=C1Nc2nc(-c3c(O)cccc3OCC3CC3)cc([C@@H]3CCCNC3)c2CO1 | – | 22.4 µM (active) |
| CN[C@H]1CC[C@@H](c2ccc(Cl)c(Cl)c2)c2ccccc21 | – | 20.6 µM (active) and 28.2 µM (active) |
| CCC(=O)NC[C@H](Cc1ccc(OCCc2nc(-c3ccccc3)oc2C)cc1)N/C(C)=C\C(=O)c1ccc(C(F)(F)F)cc1 | -7.93% (inactive) | – |
| O=C(c1ccc(F)c(F)c1Nc1ccc(I)cc1F)N1CC(O)([C@@H]2CCCCN2)C1 | – | 12.6 µM (active) |
| NC[C@@](O)(c1ccc(Cl)cc1)c1ccc(-c2cn[nH]c2)cc1 | – | 12.6 µM (active) |
| CC1=C2C[C@H]3[C@@H](CC[C@@H]4C[C@H](NS(C)(=O)=O)CC[C@@]43C)[C@@H]2CC[C@@]2(C1)O[C@@H]1C[C@H](C)CN[C@H]1[C@H]2C | – | 25.1 µM (active) |
| COc1ccc(-c2cc(=O)c3c(O)cc(O[C@@H]4O[C@H](CO[C@@H]5O[C@@H](C)[C@H](O)[C@@H](O)[C@H]5O)[C@@H](O)[C@H](O)[C@H]4O)cc3o2)cc1O | -2.14% (inactive) and 4.75% (inactive) | – |
| CCC[C@H](N[C@H]1CCc2cc(F)cc(F)c2C1)C(=O)Nc1cn(C(C)(C)CNCC(C)(C)C)cn1 | – | 14.1 µM (active) |
| O=C(/C=C/c1ccc(Cl)cc1)N1CCC2(CC1)CN(Cc1ccc(Cl)c(Cl)c1)C(=O)O2 | -3.3% (inactive) | – |
| NC(=O)c1nc(F)c[nH]c1=O | 0.237% (inactive) | – |
| O=C(O)COC(=O)Cc1ccccc1Nc1c(Cl)cccc1Cl | 7.51% (inactive) | – |
| COc1cc(N2CCC(N)CC2)ccc1Nc1ncc(Cl)c(-c2c[nH]c3ccccc23)n1 | – | 3.16 µM (active) |
| CC(COc1ccccc1)NC(C)C(O)c1ccc(O)cc1 (centres undefined) | 3.43% (inactive) | – |
| Cc1ccc2ccc(Cl)cc2n1 | 15.8% (inactive) | – |
| CCCCC1(COC(=O)CCC(=O)O)C(=O)N(c2ccccc2)N(c2ccccc2)C1=O | 6.69% (inactive) | – |
